The record followed here is PubChem BioAssay (NCATS).

“And” between values parts separate entries of the source, which are not always exact repeats. Equal values may be shown once. Records with an inconclusive call do not appear. Where a call stands in place of a potency, no number is given. A number with no mark means an inactive call. The source made the active and inactive calls. The call rests on the fitted dose curve; in most records, active means well fitted inhibition curve with a large enough effect; inconclusive means small, poorly fitted or top-dose-only effect; inactive means flat fitted curve, though single readings scatter.
Potency means the concentration at half of the fitted maximal effect.

For the experiment, the target named is Calcium and integrin-binding protein 1 (Homo sapiens) (UniProt Q99828). The experiment is described as follows: Primary qHTS for Identification of Calcium Integrin Binding Protein 1 (CIB1) Competitor (AID 1508620).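 On activity change, negative = inhibition: GST tagged CIB1 binding a fluorescein labelled alphaIIb integrin peptide tracer; top concentration of the series differs between compounds.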 The settings on record: CIB1-GST / FITC-alphaIIb peptide fluorescence polarization; series mostly up to 57.7 µM; activity change, negative = inhibition: at the top concentration. An excerpt: Assay Provider: Ulhas P. Naik, PhD Sidney Kimmel Medical College Thomas Jefferson University, Philadelphia, PA Primary function of platelets is to maintain hemostasis. At the site of vascular injury, platelets adhere to adhesive proteins such as collagen and von Willebrand factor. Adherent platelets are activated and generate soluble platelet agonists such as thrombin, ADP and thromboxane A2. Following exposure of circulating platelets to these agonists, results in platelet shape change, granule secretion and activation of platelet integrin alphaIIb-beta3. Ligand binding to activated integrin alphaIIb-beta3 triggers outside-in signaling, leading to platelet aggregation, stabilization of platelet plug, and clot retraction. Upon atherosclerotic plaque rupture also causes platelet plug formation, which underlies a number of cardiovascular diseases such as myocardial infraction and stroke. A number of anti-platelet drugs such as aspirin, clopidogrel, prasugrel, vorapaxar, and eptifibatide are currently available to prevent the thrombotic complications. However, these anti-platelet agents have several limitations including inherent variability in individual responses, developing resistance, and serious bleeding side effects. For these reasons they are not suitable for long-term protection. Based on the experiences with current anti-platelet drugs, it appears that the most useful therapeutic approach is to intersect the secondary responses such as integrin outside-in signaling or recruitment of platelets by TxA2 and secreted ADP. Compounds, which can largely preserve the primary hemostatic function of platelets but inhibit secondary response will be most desired therapeutic agents for treatment of cardiovascular disease. CIB1 is a calcium integrin binding protein, which specifically interact with the alphaIIb subunit of integrin alphaIIb-beta3. Binding of CIB1 to alphaIIb regulates the outside-in signaling in platelets, which is needed for thrombus stabilization and thrombus growth. […] Therefore, we propose that discovery of a small molecule that can prevent the association of CIB1 and alphaIIb-beta3 will be a potential anti-platelet agent that can block the thrombus formation without undue effect on hemostasis. Reference: [1] Naik MU, Nigam A, Manrai P, et al. CIB1 deficiency results in impaired thrombosis: the potential role of CIB1 in outside-in signaling through integrin alpha IIb beta 3. J Thromb Haemost.
Chain of Calcium and integrin-binding protein 1 (Homo sapiens) (Q99828 whole entry, looked up): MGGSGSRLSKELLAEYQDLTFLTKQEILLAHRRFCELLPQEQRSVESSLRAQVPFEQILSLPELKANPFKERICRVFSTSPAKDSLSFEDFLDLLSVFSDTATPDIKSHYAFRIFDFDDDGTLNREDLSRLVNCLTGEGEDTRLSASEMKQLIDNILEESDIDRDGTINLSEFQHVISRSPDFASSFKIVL
PROTOCOL TABLES SEQUENCE No. (1, 2, 3, etc.); […] (e.g., Cells, Incubation, Reagent, etc.); VALUE and DESCRIPTION. 1; Reagent; 3 uL; Protein or buffer (4/3x) 2; Compound; 46 nL; Control inhibitor / compound library 3; Time; 15 min; Room temperature incubation 4; Reagent; 1 uL; Fluorescent labeled peptide (4x) 5; Time; 1000 rpm; Centrifuge 6; Time; 15 min; Room temperature incubation 7; Detection; Ex 480/ Em 540; ViewLux Fluorescence Read NOTES (numbers refer to sequence above) 1; Protein Mixture: C1B1-GST (final concentrations of 1 uM). […] 3; Room temperature incubation. 4; Fluorescent Labeled Peptide: FITC-aIIb (final concentration of 100 nM). Sequence of alphaIIb peptide: Acetyl-[…]-FITC (purity is 95.83%). 5; Centrifuge 1000 rpm (164 g) for 15 seconds. 6; Room temperature incubation. 7; ViewLux Fluorescent Polization Read: excitation = 480(20) / emission = 540(25) S and P; FITC Dichroic mirror.
As to `NCCS(=O)(=O)O`, the Potency entry was “inactive”.
On to `Clc1ccccc1C(c1ccccc1)(c1ccccc1)n1ccnc1`, for which the Potency result is “inactive”.
As to `CCc1cccc2c3c([nH]c12)C(CC)(CC(=O)O)OCC3` (stereo not given), the Potency result is “inactive”.
`CN(C)CCOC(c1ccccc1)c1ccccc1`: the Potency entry was “inactive”.
With `COc1cc2nc(N3CCN(C(=O)c4ccco4)CC3)nc(N)c2cc1OC`, the Potency entry is “inactive”.
As for `Cn1c(=O)c2[nH]cnc2n(C)c1=O`, the Potency entry is “inactive”.
As to `Cc1cc(C(C)(C)C)cc(C)c1CC1=NCCN1`, the Potency result was “inactive”.
Take `O=C(Nc1ccc([N+](=O)[O-])cc1Cl)c1cc(Cl)ccc1O`: the Potency result is “inactive”.
Same read-out and setting: next, `Cc1cn([C@H]2C[C@H](N=[N+]=[N-])[C@@H](CO)O2)c(=O)[nH]c1=O`: “inactive”; `CN1CCN2c3ccccc3Cc3ccccc3C2C1` (stereo not given): “inactive”.
On to `C[C@@H]1CC(=O)NN=C1c1ccc(NN=C(C#N)C#N)cc1`, for which the Potency entry was “inactive”.
For the compound `COc1cc2nc(N(C)CCCNC(=O)C3CCCO3)nc(N)c2cc1OC` (stereo not given), the Potency result is “inactive”.
Regarding `N[C@@H](Cc1c[nH]c2ccc(O)cc12)C(=O)O`, the Potency entry is “inactive”.
For `O=C1N(c2ccccc2)c2ccccc2C1(Cc1ccncc1)Cc1ccncc1`, the Potency result was “inactive”.
For `CN(C)C(=N)N=C(N)N`, the “activity change, negative = inhibition” value was -3.56%.
`CCC1(C)CC(=O)NC1=O` (stereo not given): the Potency entry was “inactive”.
Still for that read-out and setting: the same measure for `CC[C@@]1(O)C(=O)OCc2c1cc1n(c2=O)Cc2cc3c(CN(C)C)c(O)ccc3nc2-1`: 28.2 µM (active) and 24.1 µM (active) and 31.6 µM (active); for `O=C(C1CCCCC1)N1CC(=O)N2CCc3ccccc3C2C1` (stereo not given): “inactive”; for `CC(C)(C)C(=O)Oc1ccc(S(=O)(=O)Nc2ccccc2C(=O)NCC(=O)O)cc1`: “inactive”.
As for `CCCCc1oc2ccccc2c1C(=O)c1cc(I)c(OCCN(CC)CC)c(I)c1`, the Potency entry is “inactive”.
On to `CCC1(c2ccccc2)C(=O)NCNC1=O`, for which the Potency entry is “inactive”.
Take `CCOC(=O)C(C)(C)Oc1ccc(Cl)cc1`: the Potency result was “inactive”.
Consider `O=C(c1ccc(OCCN2CCCCC2)cc1)c1c(-c2ccc(O)cc2)sc2cc(O)ccc12`, for which the Potency result was “inactive”.
As to `Cc1ccc(C(=O)Nc2ccc(S(=O)(=O)O)c3cc(S(=O)(=O)O)cc(S(=O)(=O)O)c23)cc1NC(=O)c1cccc(NC(=O)Nc2cccc(C(=O)Nc3cc(C(=O)Nc4ccc(S(=O)(=O)O)c5cc(S(=O)(=O)O)cc(S(=O)(=O)O)c45)ccc3C)c2)c1`, the “activity change, negative = inhibition” value is -18.7% [at 114 µM].
For the compound `NC(=O)OCC(COC(N)=O)c1ccccc1`, the Potency entry is “inactive”.
Same read-out and setting: the same measure for `Fc1ccc([C@@H]2CCNC[C@H]2COc2ccc3c(c2)OCO3)cc1`: “inactive”; for `CC(C)C(=O)Nc1ccc([N+](=O)[O-])c(C(F)(F)F)c1`: “inactive”.
Take `CN(Cc1cnc2nc(N)nc(N)c2n1)c1ccc(C(=O)N[C@@H](CCC(=O)O)C(=O)O)cc1`: the Potency result was “inactive”.
Consider `CN1CCN(C2=Nc3cc(Cl)ccc3Nc3ccccc32)CC1`, for which the Potency entry was “inactive”.
In the case of `CN(C)CCC=C1c2ccccc2C=Cc2ccccc21`, the Potency entry was “inactive”.
Still for that read-out and setting: next, `COc1ccc2[nH]cc(CCNC(C)=O)c2c1`: “inactive”; `NCCCCCC(=O)O`: “inactive”; `CCOC(=O)c1ncn2c1CN(C)C(=O)c1cc(F)ccc1-2`: “inactive”.
For the compound `NCCc1cnc[nH]1`, the Potency result was “inactive”.
Regarding `CC(=O)OCC(CCn1cnc2cnc(N)nc21)COC(C)=O`, the Potency entry is “inactive”.
Take `CC#C[C@]1(O)CC[C@H]2[C@@H]3CCC4=CC(=O)CCC4=C3[C@@H](c3ccc(N(C)C)cc3)C[C@@]21C`: the Potency entry was “inactive”.
Still for that read-out and setting: next, `CN(CCOc1ccc(NS(C)(=O)=O)cc1)CCc1ccc(NS(C)(=O)=O)cc1`: “inactive”.
On to `CN1CCC(=C2c3ccccc3CC(=O)c3sccc32)CC1`, for which the Potency entry was “inactive”.
For `CC1(C)O[C@H]2CC(=O)OC[C@]23[C@H]2CC[C@@]4(C)[C@H](c5ccoc5)OC(=O)[C@H]5O[C@]54[C@]2(C)C(=O)C[C@@H]13`, the Potency result was “inactive”.
Take `CNCCCC12CCC(c3ccccc31)c1ccccc12`: the Potency result is “inactive”.
